Assay results: the supplement of paper PMC10849652
The full data set covers some 8,800 targets. This sample favours those with a hit. About 0.5% of all pairs of compound and target were hits.

compound: CC(C)(C)Cn1c(N)nc2ccc(-c3[nH]c(C(C)(C)C)nc3-c3ccc(F)cc3)nc21 [ralimetinib]; assay: log2 fold change, soluble protein after heating vs DMSO (PISA); higher = thermal stabilisation; K562 lysate, 10 uM; active = over 0.2 and 3.5 SD of the protein, either way, in both replicates (recomputed)
Procedure, shortened: (§1)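 Thermal stability, expressed as log-two fold change relative to solvent controls, is given from duplicates. Crude K562 extract in PBS pH 7.4 with 1 mM MgCl2, at 1 mg/mL protein, was treated with 10 μM compound for 30 min and heated in aliquots for 3 min across 48°C-58°C. After pooling, adjustment to 0.5% NP-40 at 4°C and centrifugation at 21,000xg for 90 min, supernatant protein was measured by TMTpro 16plex LC-MS/MS with channel sums equalised.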

Chain of UniProt Q5T4S7 (Q5T4S7 whole entry, looked up): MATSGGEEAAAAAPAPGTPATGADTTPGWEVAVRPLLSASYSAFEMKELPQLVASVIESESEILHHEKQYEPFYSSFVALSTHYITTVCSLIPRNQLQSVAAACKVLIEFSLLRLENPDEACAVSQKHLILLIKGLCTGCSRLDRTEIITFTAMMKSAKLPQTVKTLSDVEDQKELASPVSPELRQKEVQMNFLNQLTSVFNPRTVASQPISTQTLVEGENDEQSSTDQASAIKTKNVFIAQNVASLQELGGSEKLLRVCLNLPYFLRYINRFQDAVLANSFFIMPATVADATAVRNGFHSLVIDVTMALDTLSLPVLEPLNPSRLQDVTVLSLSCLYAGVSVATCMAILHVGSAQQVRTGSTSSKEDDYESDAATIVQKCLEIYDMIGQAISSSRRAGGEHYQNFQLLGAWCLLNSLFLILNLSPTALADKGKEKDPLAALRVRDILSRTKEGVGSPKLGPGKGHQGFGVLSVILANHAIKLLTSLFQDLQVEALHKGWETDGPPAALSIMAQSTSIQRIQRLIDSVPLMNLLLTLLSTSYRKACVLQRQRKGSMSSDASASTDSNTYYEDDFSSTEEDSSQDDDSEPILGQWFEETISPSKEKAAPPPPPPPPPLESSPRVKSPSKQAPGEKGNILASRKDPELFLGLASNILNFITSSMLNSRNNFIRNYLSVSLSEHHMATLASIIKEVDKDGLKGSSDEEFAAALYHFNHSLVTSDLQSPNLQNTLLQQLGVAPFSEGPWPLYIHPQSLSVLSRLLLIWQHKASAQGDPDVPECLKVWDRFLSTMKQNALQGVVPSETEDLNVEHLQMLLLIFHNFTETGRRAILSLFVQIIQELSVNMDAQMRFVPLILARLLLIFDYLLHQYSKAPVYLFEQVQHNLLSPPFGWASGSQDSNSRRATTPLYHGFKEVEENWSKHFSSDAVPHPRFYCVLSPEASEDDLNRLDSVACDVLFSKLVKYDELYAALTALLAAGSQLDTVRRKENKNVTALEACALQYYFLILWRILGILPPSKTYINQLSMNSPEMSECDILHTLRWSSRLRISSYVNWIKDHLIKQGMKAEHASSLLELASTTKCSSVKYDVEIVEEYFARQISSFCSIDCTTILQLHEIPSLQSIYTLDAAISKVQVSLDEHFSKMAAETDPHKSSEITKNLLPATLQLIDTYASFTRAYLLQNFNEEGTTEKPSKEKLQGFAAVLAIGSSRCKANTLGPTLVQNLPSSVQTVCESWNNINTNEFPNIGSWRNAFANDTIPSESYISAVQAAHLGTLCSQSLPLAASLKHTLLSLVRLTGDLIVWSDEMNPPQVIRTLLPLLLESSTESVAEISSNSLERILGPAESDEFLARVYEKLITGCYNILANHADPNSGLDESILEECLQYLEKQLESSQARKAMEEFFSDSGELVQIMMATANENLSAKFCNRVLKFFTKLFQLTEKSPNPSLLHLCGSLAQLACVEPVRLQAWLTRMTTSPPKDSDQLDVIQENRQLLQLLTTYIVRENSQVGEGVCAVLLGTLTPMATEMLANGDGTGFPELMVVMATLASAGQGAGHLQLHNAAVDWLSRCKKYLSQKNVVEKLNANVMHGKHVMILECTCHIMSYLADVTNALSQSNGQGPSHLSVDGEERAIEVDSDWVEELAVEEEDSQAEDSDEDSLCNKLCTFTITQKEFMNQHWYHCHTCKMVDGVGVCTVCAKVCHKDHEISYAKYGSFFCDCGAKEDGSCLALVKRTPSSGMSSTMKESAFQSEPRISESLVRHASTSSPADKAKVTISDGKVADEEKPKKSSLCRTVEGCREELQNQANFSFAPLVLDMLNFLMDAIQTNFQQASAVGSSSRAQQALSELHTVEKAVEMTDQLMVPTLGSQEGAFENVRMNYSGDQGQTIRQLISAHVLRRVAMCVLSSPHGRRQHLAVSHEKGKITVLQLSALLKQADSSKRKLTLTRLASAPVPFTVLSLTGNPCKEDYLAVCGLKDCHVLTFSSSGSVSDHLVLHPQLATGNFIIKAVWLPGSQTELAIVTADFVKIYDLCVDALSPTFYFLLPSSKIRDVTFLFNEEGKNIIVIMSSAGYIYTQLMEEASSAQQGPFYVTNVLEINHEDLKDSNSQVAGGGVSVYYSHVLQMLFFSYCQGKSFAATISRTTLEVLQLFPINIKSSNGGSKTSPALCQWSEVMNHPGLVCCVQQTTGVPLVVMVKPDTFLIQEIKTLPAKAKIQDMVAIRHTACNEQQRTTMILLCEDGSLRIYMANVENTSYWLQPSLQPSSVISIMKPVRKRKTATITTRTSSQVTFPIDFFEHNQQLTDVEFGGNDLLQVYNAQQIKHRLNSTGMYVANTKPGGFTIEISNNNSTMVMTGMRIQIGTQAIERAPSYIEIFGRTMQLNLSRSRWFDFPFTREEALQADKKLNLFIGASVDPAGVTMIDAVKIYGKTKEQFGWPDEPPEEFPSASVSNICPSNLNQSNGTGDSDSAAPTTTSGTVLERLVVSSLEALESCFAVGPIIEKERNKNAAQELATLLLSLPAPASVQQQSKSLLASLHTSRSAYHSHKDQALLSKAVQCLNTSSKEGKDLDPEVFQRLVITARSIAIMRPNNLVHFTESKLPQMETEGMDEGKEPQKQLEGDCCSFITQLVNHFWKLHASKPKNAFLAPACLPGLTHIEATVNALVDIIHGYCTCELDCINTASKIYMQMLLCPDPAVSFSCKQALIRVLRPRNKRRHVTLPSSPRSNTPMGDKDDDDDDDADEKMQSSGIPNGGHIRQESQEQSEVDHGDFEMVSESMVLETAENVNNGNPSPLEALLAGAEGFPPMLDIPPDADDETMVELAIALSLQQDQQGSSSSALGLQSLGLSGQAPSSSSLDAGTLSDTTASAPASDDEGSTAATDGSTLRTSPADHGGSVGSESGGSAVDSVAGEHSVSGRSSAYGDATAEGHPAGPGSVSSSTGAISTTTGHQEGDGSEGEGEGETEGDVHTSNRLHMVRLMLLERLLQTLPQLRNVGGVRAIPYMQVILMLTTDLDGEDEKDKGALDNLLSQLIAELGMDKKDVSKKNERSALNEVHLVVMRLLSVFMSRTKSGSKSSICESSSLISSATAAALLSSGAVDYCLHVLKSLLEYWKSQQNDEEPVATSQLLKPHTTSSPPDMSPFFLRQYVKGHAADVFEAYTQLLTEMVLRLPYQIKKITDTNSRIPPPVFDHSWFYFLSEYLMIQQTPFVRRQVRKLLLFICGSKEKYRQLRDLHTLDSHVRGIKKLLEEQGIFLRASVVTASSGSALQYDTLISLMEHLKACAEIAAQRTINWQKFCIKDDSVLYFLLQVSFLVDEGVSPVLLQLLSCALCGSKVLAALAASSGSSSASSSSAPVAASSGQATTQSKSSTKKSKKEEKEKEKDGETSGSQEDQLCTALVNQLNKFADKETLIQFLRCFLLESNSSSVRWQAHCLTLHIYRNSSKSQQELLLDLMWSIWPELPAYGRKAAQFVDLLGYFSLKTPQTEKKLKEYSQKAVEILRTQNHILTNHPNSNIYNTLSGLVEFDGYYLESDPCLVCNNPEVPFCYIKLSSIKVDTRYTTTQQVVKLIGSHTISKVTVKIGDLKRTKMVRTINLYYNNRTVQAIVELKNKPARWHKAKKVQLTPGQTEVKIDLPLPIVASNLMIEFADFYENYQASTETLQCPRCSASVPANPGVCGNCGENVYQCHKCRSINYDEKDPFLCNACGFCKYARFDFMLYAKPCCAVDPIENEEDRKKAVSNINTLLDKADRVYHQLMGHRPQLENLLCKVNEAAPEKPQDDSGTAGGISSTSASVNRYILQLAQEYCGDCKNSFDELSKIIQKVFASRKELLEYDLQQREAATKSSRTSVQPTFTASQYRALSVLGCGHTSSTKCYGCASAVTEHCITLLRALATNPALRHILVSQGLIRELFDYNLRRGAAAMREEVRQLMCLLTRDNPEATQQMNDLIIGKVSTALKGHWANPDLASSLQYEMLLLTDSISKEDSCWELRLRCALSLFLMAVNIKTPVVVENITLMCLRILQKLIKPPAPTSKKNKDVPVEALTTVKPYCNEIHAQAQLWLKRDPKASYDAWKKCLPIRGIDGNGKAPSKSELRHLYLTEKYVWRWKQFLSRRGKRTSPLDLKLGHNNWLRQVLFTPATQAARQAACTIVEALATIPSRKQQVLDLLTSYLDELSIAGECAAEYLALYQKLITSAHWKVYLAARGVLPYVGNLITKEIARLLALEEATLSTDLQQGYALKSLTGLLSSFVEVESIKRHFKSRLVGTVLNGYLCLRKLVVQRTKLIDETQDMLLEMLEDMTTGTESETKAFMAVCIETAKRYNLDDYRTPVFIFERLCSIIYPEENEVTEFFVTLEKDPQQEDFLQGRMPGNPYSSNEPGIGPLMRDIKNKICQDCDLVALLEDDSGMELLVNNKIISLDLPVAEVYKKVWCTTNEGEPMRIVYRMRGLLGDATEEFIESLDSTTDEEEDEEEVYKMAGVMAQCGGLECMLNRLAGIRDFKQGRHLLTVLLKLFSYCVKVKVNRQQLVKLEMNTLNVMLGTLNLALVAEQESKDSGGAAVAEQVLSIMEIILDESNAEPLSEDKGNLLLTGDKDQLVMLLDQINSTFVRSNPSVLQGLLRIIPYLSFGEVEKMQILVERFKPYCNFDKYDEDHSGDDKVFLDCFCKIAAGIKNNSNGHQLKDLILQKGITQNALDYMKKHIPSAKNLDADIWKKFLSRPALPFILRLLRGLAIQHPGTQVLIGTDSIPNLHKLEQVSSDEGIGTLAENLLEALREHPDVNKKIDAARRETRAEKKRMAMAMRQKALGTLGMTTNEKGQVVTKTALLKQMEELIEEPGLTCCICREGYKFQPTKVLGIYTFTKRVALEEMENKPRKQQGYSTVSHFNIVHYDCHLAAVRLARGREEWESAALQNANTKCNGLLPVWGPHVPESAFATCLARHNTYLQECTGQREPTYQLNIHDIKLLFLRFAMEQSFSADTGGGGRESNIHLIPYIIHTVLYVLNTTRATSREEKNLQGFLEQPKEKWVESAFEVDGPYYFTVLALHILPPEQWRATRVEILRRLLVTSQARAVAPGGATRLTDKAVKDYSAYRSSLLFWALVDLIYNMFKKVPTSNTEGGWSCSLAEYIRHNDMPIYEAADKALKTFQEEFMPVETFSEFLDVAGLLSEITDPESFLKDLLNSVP

log2 fold change, inactive:
TMEM132A isoform 2 (UniProt Q24JP5) 0.065
TASP1 (UniProt Q9H6P5) -0.073
TPD52L2 isoform 3 (UniProt O43399) 0.167
TPM3 isoform 3 (UniProt P06753) 0.145
TMEM154 (UniProt Q6P9G4) -0.079
UBR4 isoform 4 (UniProt Q5T4S7) -0.092
TNFAIP3 (UniProt P21580) -0.056
TRAF7 (UniProt Q6Q0C0) 0.046
TNIK isoform 5 (UniProt Q9UKE5) 0.016
TCF3 isoform 2 (UniProt P15923) -0.118
TUBB4A (UniProt P04350) 0.074
TM2D3 (UniProt Q9BRN9) -0.14
TSPAN3 (UniProt O60637) -0.069
TLE3 isoform 5 (UniProt Q04726) -0.027
UBAP2L isoform 1 (UniProt Q14157) -0.306
TCF4 (UniProt P15884) -0.069
TRPM4 (UniProt Q8TD43) -0.021
TMSB4X (UniProt P62328) 0
TXNRD2 isoform 3 (UniProt Q9NNW7) -0.018
TEDC1 (UniProt Q86SX3) -0.049
U2AF1L5 (UniProt P0DN76) -0.019
TMC1 (UniProt Q8TDI8) 0.156
UCP2 (UniProt P55851) 0.091
TUBGCP5 (UniProt Q96RT8) 0.038
THAP9 (UniProt Q9H5L6) -0.168

compound: CC(C)(O)CC(=O)NCCn1ccc2ncnc(Nc3ccc(Oc4cccc(C(F)(F)F)c4)c(Cl)c3)c21; assay: as above
Procedure, shortened: as §1

log2 fold change, inactive:
TMEM132A isoform 2 (UniProt Q24JP5) -0.194
TASP1 (UniProt Q9H6P5) -0.062
TPD52L2 isoform 3 (UniProt O43399) -0.038
TPM3 isoform 3 (UniProt P06753) 0.093
TMEM154 (UniProt Q6P9G4) 0.164
UBR4 isoform 4 (UniProt Q5T4S7) -0.201
TNFAIP3 (UniProt P21580) 0.005
TRAF7 (UniProt Q6Q0C0) -0.091
TNIK isoform 5 (UniProt Q9UKE5) -0.026
TCF3 isoform 2 (UniProt P15923) -0.103
TUBB4A (UniProt P04350) 0.039
TM2D3 (UniProt Q9BRN9) -0.157
TSPAN3 (UniProt O60637) -0.025
TLE3 isoform 5 (UniProt Q04726) -0.077
UBAP2L isoform 1 (UniProt Q14157) -0.123
TCF4 (UniProt P15884) 0.005
TRPM4 (UniProt Q8TD43) -0.063
TMSB4X (UniProt P62328) -0.072
TXNRD2 isoform 3 (UniProt Q9NNW7) -0.323
TEDC1 (UniProt Q86SX3) -0.001
U2AF1L5 (UniProt P0DN76) 0.001
TMC1 (UniProt Q8TDI8) -0.185
UCP2 (UniProt P55851) -0.081
TUBGCP5 (UniProt Q96RT8) 0.026
THAP9 (UniProt Q9H5L6) -0.332

compound: CC(C)C1=C2N=C(C=C(N2N=C1)NCC3=CC=CC=C3)NCCCCCCN; assay: as above
Procedure, shortened: as §1

log2 fold change, inactive:
TMEM132A isoform 2 (UniProt Q24JP5) 0.03
TASP1 (UniProt Q9H6P5) 0.028
TPD52L2 isoform 3 (UniProt O43399) 0.017
TFPT (UniProt P0C1Z6) -0.053
TPM3 isoform 3 (UniProt P06753) -0.125
UBR4 isoform 4 (UniProt Q5T4S7) 0.111
TNFAIP3 (UniProt P21580) -0.045
TCF3 isoform 2 (UniProt P15923) 0.046
TUBB4A (UniProt P04350) 0.088
TM2D3 (UniProt Q9BRN9) -0.201
TSPAN3 (UniProt O60637) 0.05
TLE3 isoform 5 (UniProt Q04726) -0.061
TRPM4 (UniProt Q8TD43) -0.325
TRIM3 (UniProt O75382) -0.09
TMSB4X (UniProt P62328) 0.033
TCF20 (UniProt Q9UGU0) -0.317
TXNRD2 isoform 3 (UniProt Q9NNW7) -0.303
TEDC1 (UniProt Q86SX3) -0.066
TGFBR1 isoform 2 (UniProt P36897) -0.032
U2AF1L5 (UniProt P0DN76) 0.069
TMC1 (UniProt Q8TDI8) 0.204
